# Data as given in the emibetuzumab library of Makowski et al. (2022).
# This is one part of the list. The hit rate among all sequences tested is not known here.
# B1: VH:VL chains; a variant is named by its letters at X, in order (parent)
# chain 1: QVQLVQSGAEVKKPGASVKVSCKASGYTFTDYXMHWVRQAPGQGLEWMGXVNPNXXXTTYNQKFEGRVTMTTDTSTSTAYMELRSLRSDDTAVYYCARXNXLDXWGQGTTVTVSS
# chain 2: DIQMTQSPSSLSASVGDRVTITCSVSSSVSSIYLHWYQQKPGKAPKLLIYSTSNLASGVPSRFSGSGSGTDFTLTISSLQPEDFATYYCQVYSGYPLTFGGGTKVEIK
# Variants of: B1
# Test: yeast display scFab, FACS + sequencing
# Settings: with MET
# Summary of the method: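 Heavy-chain CDR mutant scFab yeast surface library, enriched by two magnetic rounds on HGFR-Fc-coated Protein A beads and then by FACS. Cells were labelled with 1 nM HGFR-Fc in PBSB with 1% milk and anti-Myc for 3 h at room temperature, and the top 50% antigen-positive cells were gated. Round-3 sorted and input populations were deep sequenced in two replicates. Antigen binding call: positive if a sequence occurred in both antigen-positive samples, negative if it occurred only in input.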
row,Variant,antigen binding call
1,VKGGNVGV,no binding
2,DRRRGSGA,no binding
3,FRRRGAVA,binds
4,FRRRGSAA,binds
5,SRRRGSAA,binds
6,FRRRGAAA,binds
7,VETEGDGF,no binding
8,VETGNSLV,no binding
9,FRRGGAAA,binds
10,FKARGALV,binds
11,FKGEGYGV,no binding
12,FKGEGDGV,no binding
13,FKKKDASV,binds
14,FKGEGSLV,no binding
15,FKTKNYVV,no binding
16,FKRRSASV,no binding
17,FKARGASV,binds
18,SKTKSDAV,no binding
19,YKEGGSGD,binds
20,DKEGGAAD,no binding
21,YAEESAGD,no binding
22,DKEGGSLD,no binding
23,YKEGGAGD,binds
24,DATGGDAD,no binding
25,DTKAASGV,no binding

row,Variant,antigen binding call
1,VEAGDDVV,no binding
2,YRRGSASS,binds
3,SRKKGDGS,no binding
4,DRAGDAGS,no binding
5,SRRGGYVS,no binding
6,SRRGSASS,binds
7,YRRGSAGS,binds
8,YRRGDAGS,binds
9,VEGGTDVV,no binding
10,VATGSSGA,no binding
11,YRRGGSGS,binds
12,YRRGSSGS,binds
13,YAEKDFGV,no binding
14,ATAGSAAV,no binding
15,YRGRGVAV,binds
16,VRKGGVAV,no binding
17,VEGGGYGV,no binding
18,VRGRGVAV,binds
19,VEGRGDAV,no binding
20,VKGRAYGV,no binding
21,VRGTGVAV,no binding
22,YRAGGVAV,binds
23,VRGRGYGV,binds
24,VTTKGDVF,no binding
25,SEARSYVV,no binding

row,Variant,antigen binding call
1,DTREGDAV,no binding
2,YKAKGAAA,binds
3,VEGGGAAA,no binding
4,YKAGDDGA,no binding
5,VKAKGAAA,binds
6,VKAGSDVA,no binding
7,VEAGDAAA,no binding
8,VKAGSAAA,binds
9,YKAGDAAA,binds
10,DAGGGAVA,no binding
11,VTKETFSF,no binding
12,YEGGTDGA,no binding
13,STTRGAVA,no binding
14,ATTRGAVA,no binding
15,VKARNDLV,no binding
16,YRGRDASF,binds
17,YRGRDDWF,no binding
18,YRGRDAGF,binds
19,DAGKGSVD,no binding
20,STATADWV,no binding
21,VKGRADVD,no binding
22,FAGGGDGD,no binding
23,YRGRGVGD,binds
24,FRGRGDGD,binds
25,FRGRGVGD,binds

row,Variant,antigen binding call
1,FAGRGVGD,no binding
2,SAGRGVGS,no binding
3,YRGRGVGS,binds
4,YTGEDAVA,no binding
5,FRGRGDVV,binds
6,DGGRGDVV,no binding
7,DRGRGDVV,no binding
8,FRGRGDGY,binds
9,YRGRGVSS,binds
10,FRGRGDVD,binds
11,FRGKADVD,no binding
12,AATTSFVV,no binding
13,FRGRSYVD,no binding
14,YRGKGVGD,binds
15,FRGRGSVD,binds
16,AATTDAGD,no binding
17,DGAKGDGV,no binding
18,ARTRTAWY,no binding
19,SRRRGAWY,binds
20,ARRRGAWY,binds
21,SKGRSDVY,no binding
22,SKGRADVY,no binding
23,YRGRGSVY,binds
24,FRGRGALY,binds
25,VKGRTSVY,no binding

row,Variant,antigen binding call
1,SKGRGAVY,binds
2,YKGRGSVY,binds
3,YTEAADGA,no binding
4,VRAGADWY,no binding
5,VAKKNASF,no binding
6,FKEAGAVY,no binding
7,FRGRDALY,binds
8,FKGRGAVY,binds
9,FRGRDYGY,no binding
10,FRGRDSGY,binds
11,YKGRGFVY,no binding
12,FRTRDSGY chain 1 V68I,no binding
13,FKGGGAVY,no binding
14,YRGRGFVY,binds
15,ARAGSFWA,no binding
16,FRTEGSGY,binds
17,FRGGSVGY,no binding
18,FRGGSAVY,binds
19,YKGRGSVD,binds
20,FTEGDSGY,no binding
21,FRGRGAVY,binds
22,YAGRGDVY,no binding
23,YRGANVVY,no binding
24,YRGRGVVY,binds
25,FRGRGSVY,binds

row,Variant,antigen binding call
1,AGRGADLS,no binding
2,YRGAGAWA,binds
3,YKGAAFWA,no binding
4,YKGAGAWA,binds
5,YTGTSAWA,no binding
6,VEGGGYSV,no binding
7,DAARGSSV,no binding
8,YRARGSSS,binds
9,YKARTSSS,binds
10,YKARGSSS,binds
11,FGAAAVGD,no binding
12,YRARGSAV,binds
13,YRAKGSAV,binds
14,YKAKGSAV,binds
15,YRAKGAAV,binds
16,YKEEDDAV,no binding
17,YKTRDDAV,no binding
18,VEERDAVA,no binding
19,VEGTSDGD,no binding
20,VAGTGDVA,no binding
21,YTKKTFSY,no binding
22,YGGRADVY,no binding
23,YRARSSLY,binds
24,YRGRSSLY,binds
25,YRGRASLY,binds

row,Variant,antigen binding call
1,YRGEAFLY,no binding
2,VKGRADLY,no binding
3,VAATGVSD,no binding
4,SGEGNSWA,no binding
5,YRGRASVV,binds
6,YAGRADVV,no binding
7,VKREASVV,no binding
8,YKGAGDVV,no binding
9,YKRGGAVV,binds
10,FRRGSSVV,binds
11,FKTKDSVV,no binding
12,YKRGSSVV,binds
13,DARGGAVV,no binding
14,DGGENDVF,no binding
15,DTTKGDVA,no binding
16,DAARGDVV,no binding
17,VRGRSDWV,no binding
18,YRRGSSVV,binds
19,VRGRDDVV,no binding
20,VRRGSSVV,binds
21,VRGRSSVV,binds
22,VRAEASVV,no binding
23,VATGDDWV,no binding
24,SKGRSDVS,no binding
25,YRAGTAVD,binds

row,Variant,antigen binding call
1,DRAGDAVD,no binding
2,DRAGDAVS,no binding
3,YRAGTAVS,binds
4,SAARDFWV,no binding
5,DKEGGDLA,no binding
6,YRKGASVD,binds
7,YRKGSSVD,binds
8,ATGGDDGF,no binding
9,DTTGSDWA,no binding
10,DERRSSAF,no binding
11,VRRRGSAF,binds
12,YRKGASAF,binds
13,YERRSSAF,binds
14,SERRSSAF,no binding
15,YRRGGAAF,binds
16,DGGRGDAF,no binding
17,DGTGGSGA chain 1 R67H,no binding
18,YRRRGSAF,binds
19,YRRRGAAF,binds
20,VRRRGSLF,binds
21,FRRRDAAF,no binding
22,DKGEGDGA,no binding
23,SKAGSDVA,no binding
24,YRGRGFWF,binds
25,DRGRDAWF,no binding

row,Variant,antigen binding call
1,YRGRSAWF,binds
2,FRTGSAWF,no binding
3,YRTRGAWF,binds
4,FRGRGAWF,binds
5,YKGRGFWA,no binding
6,YAGGDDAA,no binding
7,VEAGTAVA,no binding
8,YRGRGAWF,binds
9,YEGTGAVF,no binding
10,YRGRGAVF,binds
11,YAGRGDVF,no binding
12,VAREDDWA,no binding
13,AATTDSVD,binds
14,YTRKSSVD,no binding
15,YKRGSSVD,binds
16,VARGGSVD,no binding
17,DATTDSVD,no binding
18,VKRGSFVD,no binding
19,VATTDSVD,no binding
20,YTKTSSVD,no binding
21,VKRGSSVD,binds
22,YTEEAAVD,binds
23,YTRGASLD,no binding
